# Compounds without any hit were thinned out: in the full panel of roughly 83,000, 20% have a hit.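 A percent growth of 40 corresponds to 60% growth inhibition; 0 means no net growth; -100 means all cells died. Active threshold: below 10.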 Activity calls are given as the source filed them.
# System: MDA-MB-468 breast
# Test: NCI-60 one-dose screen, 48 h (100 = growth as untreated, 0 = no growth, -100 = all killed)
# Settings: 10 µM unless noted
row,SMILES,growth
1,CC(=O)Nc1c(Cl)cc2c(c1Cl)Cc1cc([N+](=O)[O-])ccc1-2,-27.8% (active)
2,COc1ccc(C(=O)C2C(c3ccc(OC)cc3)CN(C)C23C(=O)Nc2ccccc23)cc1 (stereo not given),95.4% (inactive)
3,S=C(S)NCCc1c[nH]c2ccccc12,98.6% (inactive)
4,CCOC(=O)/C=C/c1ccc(C(=O)OCC)[nH]1,53.5% (inactive)
5,CC(C)=CCC[C@](C)(O)[C@H]1CC[C@]2(C)[C@@H]1CC[C@@H]1[C@@]3(C)CC[C@H](OC(=O)CCC(=O)O)C(C)(C)[C@@H]3CC[C@]12C,30.5% [100 µM] (inactive)
6,O=C(O)CCC(=O)OC[C@@H](NC(=O)C(Cl)Cl)[C@H](O)c1ccc([N+](=O)[O-])cc1,95.5% (inactive)
7,O=C(N/N=C/c1ccc([N+](=O)[O-])s1)c1[nH]c2ccc(Br)cc2c1-c1ccccc1,24.8% (inactive)
8,CN1CCc2c(sc3nc4n(-c5ccc(Cl)cc5)cnn4c(=O)c23)C1,81.7% (inactive)
9,CCCCOc1nc2c(C)cccc2cc1-c1cc(-c2ccc(Cl)cc2)nc(-c2ccc(Cl)cc2)c1,102% (inactive)
10,CCN(CC)CC#CCOC(=O)[C@]1(C)CCC[C@]2(C)c3ccc(C(C)C)cc3CC[C@@H]12,65.3% (inactive)
11,O=C1c2ccccc2C(=O)c2sc(Nc3cccc(Cl)c3)nc21,13.2% (inactive)
12,N#CCCN(CCO)c1ccccc1,97.3% (inactive)
13,CCC(C)(C)C(=O)O[C@H]1C[C@@H](C)C=C2C=C[C@H](C)[C@H](CC[C@@H]3C[C@@H](O)CC(=O)O3)[C@H]21,52.6% (inactive)
14,Cc1ccc2nc(Cl)c(Cn3nnnc3SCc3ccccc3)cc2c1,90.4% (inactive)
15,COc1cc2cc(Oc3ccc(NC(=O)Nc4cccc(C(F)(F)F)c4)cc3)c(C)nc2cc1OC,-32.5% (active)
16,Nc1nc(N)nc(N2CCCCC2)n1,124% (inactive)
17,CCCCCCCCCCCCCCCCN(C(C)c1ccccc1)S(=O)(=O)c1ccc(OC)c(N)c1 (stereo not given),119% (inactive)
18,Cn1cc(C(=O)c2nc(-c3c[nH]c4ccc(F)cc34)no2)c2cc(F)ccc21,107% (inactive)
19,CCOC(=O)c1cc(-c2ccc([N+](=O)[O-])cc2)n(-c2ccc(C(=O)O)c(O)c2)c1C,58.8% (inactive)
20,NCCn1cc(-c2nc(-c3c[nH]c4ncccc34)cs2)c2cc(Br)ccc21,66% (inactive)

row,SMILES,growth
1,CC(C)(C)c1ccc(C(=O)Nc2nc3ccc(O)cc3s2)cc1,18.6% (inactive)
2,COC(=O)[C@]12CC[C@@H](C)[C@H](C)[C@@H]1C1=CC[C@@H]3[C@@]4(C)CC(=O)[C@H](OC(=O)c5ccco5)[C@@]5(C)COC(=C45)C[C@@]3(C)[C@]1(C)CC2,8.15% (active)
3,CC(=O)[C@H]1CC[C@H]2[C@@H]3CCC4=CC(=O)C=C[C@]4(C)[C@H]3CC[C@]12C,87.5% (inactive)
4,O=C1/C(=C/c2ccccn2)NC(=S)N1c1ccccc1Cl,36% (inactive)
5,Nc1ccc2c(c1Br)Cc1ccccc1-2,111% (inactive)
6,N#Cc1c(-c2ccc(Cl)cc2)n(O)c2ccccc12,-3.01% (active)
7,Cc1cc(C)c([O-])c(CN(C)CCN(C)Cc2cc(C)cc(C)c2[O-])c1.O=C([O-])c1cccc(C(=O)[O-])n1.[Ti+4],-8.96% (active)
8,CC(C)=CCC[C@](C)(O)[C@H]1CC[C@]2(C)[C@@H]1CC[C@@H]1[C@@]3(C)CCC(NC(=O)c4ccccc4C(=O)O)C(C)(C)[C@@H]3CC[C@]12C (stereo not given in full),89.4% (inactive)
9,O=C(CCCN1CCC(O)(c2ccc(Br)cc2)CC1)c1ccc(F)cc1,49.2% (inactive)
10,O=C1C=CC(=O)N1c1ccccc1,106% (inactive)
11,COc1cnc2c(c1)C(=O)c1c-2n(CCCN2CCN(CCO)CC2)c(=O)c2cc([N+](=O)[O-])ccc12,76.6% (inactive)
12,O=[N+]([O-])c1cccc(-c2nc3sccn3c2-c2ccnc(NCCCNS(=O)(=O)c3ccc(C(F)(F)F)cc3)n2)c1,22.8% (inactive)
13,O=C(O)c1ccc(-n2cc(/C=N/Nc3ccc(F)cc3)c(-c3cc4ccccc4oc3=O)n2)cc1,119% (inactive)
14,Cc1ccc(Nc2ncnc3c2sc2ncccc23)cc1,93% (inactive)
15,CC(C)=CCNc1ncnc2c1ncn2C1OC(CO)C(O)C1O (stereo not given),-44.4% [1 mM] (active)
16,O=C(N/N=C/c1ccc(Cl)cc1)c1ccc(NC(=O)c2ccccn2)cc1,78.2% (inactive)
17,CCCCn1c(=O)c(/C=C/C(=O)/C=C/c2ccc(OC)cc2)cc2cc(Cl)ccc21,86.1% (inactive)
18,NC1=CC(=O)c2ccccc2C1=O,96.2% (inactive)
19,CCOC(=O)c1c(C)c2c(n1Cc1ccccc1)CSc1cc(C#N)c(=O)[nH]c1-2,80.3% [100 µM] (inactive)
20,COc1ccc(-c2nc3sccn3c2/C=C/C(=O)c2cc(OC)c(OC)c(OC)c2)cc1,53.6% (inactive)

# From PubChem BioAssay (NCI)
